Compound activity as filed in PubChem.
LGR2 inh: inhibitors of bursicon-induced LGR2 CRE-luciferase signal, primary screen, cell-based, HEK293, CRE-luciferase reporter, bursicon stimulation. Drosophila bursicon receptor LGR2 (rickets). bursicon-stimulated, 4 h. inhibition, % at 9.99 µM. 0.35% of 380,000 active. AID 720647, 2013;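 active means drop in luminescence signal, shown as inhibition above about 50% in the replicate tests, limit read from the data, passing the limit was not always enough; inconclusive means probably only some replicates passing the limit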;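 further: agonist challenge used bursicon conditioned medium at about half maximal strength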
EWS-Fli block: EWS/Fli-driven NR0B1 reporter inhibitors, primary screen, A673 cells, NR0B1 luciferase, luminescence, MLPCN library; viability-normalised; inhibition, % at 12.6 µM; 0.67% of 350,000 active; AID 651661, 2012;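 active means mean inhibition of at least 50% after viability correction, with every replicate also passing that limit; inconclusive means mean reaches 50% but only one of two replicates passes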;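 further: firefly luciferase signal divided by Alamar Blue viability fluorescence both relative to DMSO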
TROY NFkB inh: inhibitors of TROY-driven NF-kB signaling, primary screen, Q293 LMP1-TROYcd cells, NF-kB luciferase, uHTS; Q293 LMP1-TROYcd NF-kB luciferase reporter, 4 h; inhibition, % at 10 µM; 0.98% of 360,000 active; AID 1347056, 2019;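 active means compounds whose plate-normalised and pattern-corrected inhibition of the luciferase reporter signal at the single screening dose is 50% or more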
PAX8 reporter: inhibitors of PAX8-driven TPO luciferase reporter, primary screen, RMG-I cells, single concentration; 1.2% of 360,000 active; AID 652154, 2013; inhibition, % at 12.6 µM; SteadyGlo, 24 h;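 active means mean replicate inhibition at least 60% with every replicate also reaching 60%; inconclusive means only one of the two criteria is met; inactive means mean below 60% and not all replicates reaching 60%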;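 further: luciferase light reporting Pax8 driven TPO promoter activity; plate controls were median of neutral control wells for no effect and mitoxantrone controls for full effect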
LMP1 NFkB inh: EBV LMP1-driven NF-kappaB luciferase reporter inhibitors, primary screen, cell-based, luminescence, single point; LMP1-induced NF-kappaB luciferase reporter cells; inhibition, % at 12.5 µM; 0.69% of 350,000 active; AID 504558, 2011; in the data active means inhibition above about 41%; inconclusive means no clear call, values can overlap the other calls;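 further: 0% = neutral control wells and 100% = reference inhibitor control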
TWEAK-Fn14 inh: inhibitors of TWEAK-Fn14 signaling, primary screen, luciferase reporter cells, uHTS; 2% of 360,000 active; AID 1159606, 2016; inhibition, % at 10 µM; TWEAK-stimulated Fn14 reporter cells, luciferase luminescence, 8 h; in the data active means inhibition above about 50%
Starred values were filed as active, the others as inactive; ? = inconclusive; / = no result shown. A selection: hits, their analogues and other compounds. The true share with any hit is near 3.2%.

SMILES | LGR2 inh | EWS-Fli block | TROY NFkB inh | PAX8 reporter | LMP1 NFkB inh | TWEAK-Fn14 inh
CC(C)CC#Cc1cnc2c(c1)C(=O)N([C@H](C)CO)C[C@@H](C)[C@@H](CN(C)C(=O)c1cccc(F)c1)O2 | 5 | -4 | / | -4 | / | /
CC(=O)O[C@]1(C(C)=O)CC[C@H]2[C@@H]3C=C(C)C4=CC(=O)CC[C@@H]4[C@H]3CC[C@@]21C | -11 | 13 | -2 | 14 | 52* | -11
C[C@@H]1CCCCO[C@H](CN(C)S(=O)(=O)c2ccc(Cl)cc2)[C@H](C)CN([C@@H](C)CO)C(=O)c2cc(NC(=O)Nc3ccc(F)cc3)ccc2O1 | 2 | 5 | / | 70* | / | /
O=C(Nc1nncs1)c1cc2c(s1)CCC2 | -10 | -59 | -59 | -59 | -15 | -21
CCCC(=O)N1C[C@@H]2[C@H](c3ccccc31)[C@H](CO)N2C(=O)Nc1ccc(F)cc1 | -9 | -4 | / | 14 | / | /
COc1c(O)cc2oc(-c3ccc(O)cc3)cc(=O)c2c1O | 29 | -7 | -15 | -145 | -6 | 20
C[C@H]1CCCCO[C@H](CN(C)Cc2ccc(C(=O)O)cc2)[C@@H](C)CN([C@@H](C)CO)C(=O)c2cc(NS(=O)(=O)c3ccc(Cl)cc3)ccc2O1 | 9 | 2 | / | -9 | / | /
COc1ccc2c3c([nH]c2c1)[C@H](CO)N(C(=O)NC(C)C)CC31CCN(Cc2ccc(F)cc2)CC1 | 2 | 10 | / | 10 | / | /
Cc1sc2nc(SCc3ccc(C(=O)O)cc3)n(Cc3ccco3)c(=O)c2c1C | 25 | 23 | 60* | 23 | -1 | 38
CC(=O)O[C@H]1C(=O)[C@]2(C)[C@H]([C@H](OC(=O)c3ccccc3)[C@]3(O)C[C@H](OC(=O)[C@H](O)[C@@H](NC(=O)c4ccccc4)c4ccccc4)C(C)=C1C3(C)C)[C@]1(OC(C)=O)CO[C@@H]1C[C@@H]2O | 4 | 61* | 14 | 40 | 13 | 17
CC(C)C#Cc1ccc2c(c1)O[C@H](CN(C)C(=O)c1ccncc1)[C@@H](C)CN([C@@H](C)CO)S2(=O)=O | -4 | 0 | / | -10 | / | /
Cc1ccc(S(=O)(=O)N2C[C@H](O)COC[C@H]3O[C@@H](CC(=O)N[C@@H]4CCN(Cc5ccccc5)C4)CC[C@@H]32)cc1 | -4 | 15 | / | 12 | / | /
Cc1ccccc1-n1c(C)cc(/C=C2/C(=N)N3C(c4ccccc4)=CSC3=NC2=O)c1C | -12 | -7 | 8 | 0 | 0 | 55*
CC(C)(Oc1ccc(Cl)cc1)C(=O)NC1=NN(c2ccccc2)C(=O)C1 | 5 | / | 55* | -10 | 1 | 19
c1ccc(CSc2ncnc3sccc23)cc1 | -15 | -16 | 1 | 0 | 0 | 5
C[C@@H]1CCCCO[C@@H](CN(C)C(=O)Nc2cccc3ccccc23)[C@H](C)CN([C@H](C)CO)C(=O)c2cc(NC(=O)Cc3ccccc3)ccc2O1 | 6 | -10 | / | 32 | / | /
C=CCc1cccc(/C=N/NC(=O)CNc2cccc3ccccc23)c1O | / | 6 | 46 | 30 | 12 | 69*
CCn1c2c(c3cc(OCC(C)C)ccc31)CCCC2=O | 1 | 17 | 12 | / | -2 | -16
COc1ccc(NC(=O)C(=O)NCCC2CCCCN2S(=O)(=O)c2cccs2)cc1 (stereo not drawn) | 1 | 58* | 3 | 35 | -9 | 22
c1ccc(-c2nc(-c3ccncc3)no2)cc1 | -37 | / | -44 | / | -20 | -4
CCNC(=S)NNC(=O)Cn1c(=O)c2c(ncn2CCOC)n(Cc2ccccc2)c1=O | 8 | 1 | -1 | -3 | -2 | 93*
O=C(O)c1cc(NC(=O)c2ccc([N+](=O)[O-])cc2)cc(NC(=O)c2ccc([N+](=O)[O-])cc2)c1 | 19 | 0 | 2 | -10 | 5 | 30
O=C(CCl)NC(Cc1ccccc1)c1ccccc1 (stereo not drawn) | 15 | 18 | -23 | 18 | 0 | 53*
O=C(Nc1ccc(Cl)cc1)N1C[C@H]2[C@@H](c3ccccc31)[C@H](CO)N2C(=O)c1cccnc1 | -3 | -17 | / | -25 | / | /
CS(=O)(=O)Nc1ccc2c(c1)[C@H]1C[C@@H](CC(=O)NCc3cccc(F)c3)O[C@@H](CO)[C@H]1O2 | -5 | 2 | / | 1 | / | /
SMILES | LGR2 inh | EWS-Fli block | TROY NFkB inh | PAX8 reporter | LMP1 NFkB inh | TWEAK-Fn14 inh
O=C(Nc1ccc(N2CCN(C(=O)c3ccccc3)CC2)cc1)c1ccc2c(c1)OCCO2 | -45 | -6 | 23 | -23 | 12 | 22
O=C1NC(c2cccc3ccccc23)Nc2ccc(Cl)cc21 (stereo not drawn) | -13 | 38 | 34 | 71* | -2 | 49
Clc1ccccc1Nc1nnc(-c2ccncc2)s1 | ? | 26 | 60* | -5 | 36 | 89*
N/C(=N\OCc1ccc([N+](=O)[O-])cc1)c1ccccn1 | / | / | / | / | 73* | /
CN1CCN(CC(=O)N2N=C(c3cccs3)CC2c2ccco2)CC1 (stereo not drawn) | -3 | 6 | 2 | 29 | -11 | 14
CN=c1scc(-c2ccc([N+](=O)[O-])cc2)n1/N=C/c1ccco1 | -57 | -34 | -19 | -133 | -8 | 0
CCOc1ccc2nc(SCCNS(=O)(=O)c3ccccc3)sc2c1 | 16 | 0 | 20 | 23 | 7 | 55*
NC(=O)c1sc2nc3c(c(-c4ccco4)c2c1N)CCCC3 | -8 | -13 | 10 | 6 | 18 | -17
N#C[C@H]1[C@@H](c2ccc(-c3cccc(F)c3)cc2)[C@H](CO)N1C(=O)NC1CCCCC1 | 7 | 0 | / | / | / | /
CCCCC(CC)CN=C(N)NC(N)=NCCCCCCN=C(N)NC(N)=NCC(CC)CCCC (stereo not drawn) | / | / | 71* | / | 12 | 105*
CC(C)Oc1ccccc1/C=N/Nc1ccccc1[N+](=O)[O-] | -8 | -14 | 82* | -114 | -15 | 7
Cc1cc(C)c(C#N)c(SCc2cn3ccccc3n2)n1 | -42 | 9 | 54* | -56 | 17 | 41
Cn1c(CCN2CCN(c3ccccn3)CC2)nc2cc(NC(=O)COc3ccc(Cl)cc3)ccc21 | 12 | / | 50* | 67* | 24 | 54*
COc1ccc(-c2cc(NC(C)=O)c3ncc(-c4cccc(C(C)=O)c4)n3c2)cc1OC | 10 | 11 | 62* | 16 | / | 4
CCCOCCOC(=O)c1[nH]c2c(c1C)C(=O)CC(c1cc(OC)ccc1OC)C2 (stereo not drawn) | 8 | 56* | 32 | 19 | 0 | 8
O=c1c2sccc2nc(SCc2ccc([N+](=O)[O-])cc2)n1Cc1ccccn1 | -7 | -4 | -4 | 69* | -15 | -5
C[C@H]1CN([C@@H](C)CO)C(=O)c2cccc(NC(=O)Nc3ccc4c(c3)OCO4)c2O[C@H]1CN(C)S(=O)(=O)c1cccs1 | -1 | -7 | / | / | / | /
CC(=NCc1ccco1)c1c(C)[nH]n(-c2nc3ccccc3s2)c1=O | / | / | 84* | / | 20 | 90*
CC(=O)NC(c1ccco1)c1cc(F)c2cccnc2c1O (stereo not drawn) | 2 | 26 | -7 | 13 | 32 | 9
